Reference: PubChem BioAssay (Tox21)
Unmarked numbers belong to inactive results. Activity calls are given as the source filed them. The call rests on the fitted dose curve; in most records, active means well fitted activation curve with a large enough effect in the repeat runs; inconclusive means weak or mixed curves; inactive means flat fitted curve, though single readings scatter.

test: Caspase-3/7 induction in CHO-K1 cells by small molecules, qHTS assay (AID 1346980); details: CHO-K1 caspase-3/7 induction, Caspase-Glo luminescence, 17 h; series mostly up to 92.4 µM; further: nearly all actives have a fitted effect of over 15% in size
Excerpt: National Center for Advancing Translational Sciences [NCATS]
NIH Chemical Genomics Center [NCGC]
U.S. Environmental Protection Agency [EPA]
National Institutes of Environmental Health Sciences [NIEHS]
National Toxicology Program [NTP]
Apoptosis is a process of programmed cell death and plays a central role in the development of multicellular organisms. It is a highly regulated process and induces cell death by activating caspases, which are the members of cysteine aspartic acid-specific protease (caspase) family. Caspases involved in apoptosis are classified by their mechanism of action as initiator caspases (caspase-2, -8, -9 and -10) and executioner caspases (caspase-3, -6, and -7). Inhibition of apoptosis results in number of cancers, autoimmune diseases, inflammatory diseases and viral infection. To identify small molecule compounds that induce apoptosis, a homogeneous, luminescent Caspase-Glo 3/7 assay was used. Wild type CHO-K1 cells were used to screen Tox21 libraries for identifying caspase-3/7 activity inducers.
CHO-K1 cells were dispensed at 1,500 per well in 5uL of culture medium into white solid bottom 1536-well plates (Corning Life Sciences, Corning, NY) using a Multidrop Combi (Thermo Scientific, Waltham, MA) dispenser. The assay plates were incubated at 37 C and 5% CO2 for 5hr, and then 23nL of compounds dissolved in DMSO and positive control were transferred using a Pintool station (Wako, San Diego, CA). The assay plates were incubated at 37C and 5% CO2 for 17hr. For caspase-3/7 activity read, 4uL of Caspase-Glo 3/7 reagent (Promega Corporation, Madison, WI) was added to each well of the assay plates using Flying Reagent Dispenser (FRD, Aurora Discovery, San Diego, CA) and incubated the assay plates at room temperature for 30min. The luminescence signal was quantified using a ViewLux plate reader (Perkin Elmer, Shelton, CT).
On the % scale 0 is the no-effect control and ±100 the full control effect.

SMILES	outcome	caspase-3/7 activation
CCS(=O)(=O)c1ccc(OC)c(C(=O)OC)c1	inactive	–
CCN(Cc1ccncc1)C(=O)C(CO)c1ccccc1 (stereo not given)	inactive	–
CN(C)CCCSc1ccccc1NC(=O)/C=C/c1ccccc1	inactive	–
Cc1cccn2c(=O)c(-c3nnn[nH]3)cnc12	–	-1.17% [at 19 µM]
C=CCS(=O)(=O)O	inactive	–
C[N+](C)(C)CC(O)CC(=O)[O-] (stereo not given)	inactive	–
ClC(Cl)(Br)Br	inactive	–
CCCCC/C=C\CCC=O	inactive	–
N=C(N)c1ccc(OCCCOc2ccc(C(=N)N)cc2)cc1	inactive	–
COc1ccc2c(c1)c(CC(=O)OCC(=O)O)c(C)n2C(=O)c1ccc(Cl)cc1	inactive	–
CC(=O)Nc1ccc(S(N)(=O)=O)cc1	inactive	–
NS(=O)(=O)c1cc(C(=O)NN2C[C@H]3[C@H]4CCC(C4)[C@H]3C2)ccc1Cl	inactive	–
O=C(O)CCCl	inactive	–
CN1CCC(=C2c3ccccc3CC(=O)c3sccc32)CC1	inactive	–
NCCc1cnc[nH]1	inactive	–
Nc1nc2c(ncn2COC(CO)CO)c(=O)[nH]1	inactive	–
CC1(C)CO[C@@H](CC(=O)O)CN1	inactive	–
CC(C)(C)c1ccc(O)c(O)c1	inactive	–
CC(C)(C)c1nnc(NS(=O)(=O)c2ccccc2)s1	inactive	–
OC1CCCCC1c1ccccc1 (stereo not given)	inactive	–

SMILES	outcome	caspase-3/7 activation
CCSC(=O)N(CC(C)C)CC(C)C	inactive	–
CCCC(=O)O[C@]1(C(=O)CO)CC[C@H]2[C@@H]3CCC4=CC(=O)CC[C@]4(C)[C@H]3[C@@H](O)C[C@@]21C	inactive	–
CC/C=C\CC/C=C/C(OCC)OCC	inactive	–
Cn1cc(S(C)=O)c(=O)c2ccc(F)cc21 (stereo not given)	inactive	–
CC(=O)OCC(=O)[C@@]1(O)CCC2C3CCC4=CC(=O)CC[C@]4(C)C3[C@@H](O)C[C@@]21C (stereo not given in full)	inactive	–
NC(=O)c1ccc([N+](=O)[O-])cc1	inactive	–
Cc1nc2c([nH]1)c(=O)n(C)c(=O)n2Cc1ccco1	inactive	–
CCO[Si](CCC1CCC2OC2C1)(OCC)OCC (stereo not given)	inactive	–
O=C(O)CCCc1ccccc1	inactive	–
CC(C)(O)C(=O)c1ccccc1	inactive	–
Cc1sccc1Br	inactive	–
Nc1c2c(nc3ccccc13)CCCC2O (stereo not given)	inactive	–
c1ccc(CC2=NCCN2)cc1	inactive	–
CC(C)(C)NCCNC(C)(C)C	inactive	–
CCCCCCOC(=O)CCCCC(=O)OCCCCCC	inactive	–
CC(=O)OCC(=O)[C@@]1(O)CC[C@H]2[C@@H]3CCC4=CC(=O)CC[C@]4(C)[C@H]3C(=O)C[C@@]21C	inactive	–
C[C@H]1C[C@@H](O)CC(C)(C)C1	inactive	–
O=C(O)CN(CCOCCOCCN(CC(=O)O)CC(=O)O)CC(=O)O	–	0.707% [at 0.349 µM]
CCOC(=O)[C@H](CCc1ccccc1)N[C@@H](C)C(=O)N1[C@H](C(=O)O)C[C@@H]2CCC[C@@H]21	inactive	–
C=C1CC[C@H]2C[C@@H]1C2(C)C	inactive	–
